# Compound activity as filed in PubChem.
# This is a sample that favours compounds with a hit; in the whole collection about 12% have one here.
# BAZ2B inh = inhibitors of human BAZ2B bromodomain | Q9UIF8 | AlphaScreen BAZ2B-H3K14Ac peptide displacement | Potency, µM (titrated, usually from 114 µM), inactives show top-dose activity change, negative = inhibition, actives largely listed as inhibitors | hit rate 4.4% among 360,000 | AID 504333; also: % is scaled to controls: 0 for no effect and ±100 for the full control effect; nearly all actives have a fitted effect of over 60% in size
#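 BAZ2B 50 nM plus b-H3(5-23)K14Ac 50 nM, PBS pH 7.4/0.01% Tween-20, 30 min RT; compound added (max 110 uM), 30 min RT; streptavidin donor/Ni-chelate acceptor beads 10 ug/mL final, 20 min dark; AlphaScreen read.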
# G9a inh = G9a (human) methyltransferase inhibition; Potency, µM (top dose mostly 102 µM), for inactives: at the top dose activity, negative = inhibition, usual class: inhibitors; Q96KQ7; AID 504332; hit rate 8.8% among 350,000; G9a H3K9 monomethylation, AlphaScreen, 2 h; also: % is scaled to controls: 0 for no effect and ±100 for the full control effect; nearly all actives have a fitted effect of over 75% in size
#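 Compounds were preincubated with 20 nM G9a for 15 min, after which biotinylated H3K9 peptide (500 nM) and SAM (20 uM) started a 2 h room-temperature reaction. Monomethylated product was quantified by antibody-based AlphaScreen chemiluminescence.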
# PLK1 PBD block = blocks phosphopeptide binding to human PLK1 polo-box domain; Plk1 PBD binding of FITC phosphopeptide, fluorescence polarization; hit rate 2.8% among 360,000; Potency, µM, for the others: max response, negative = inhibition, hits mostly inhibitors; AID 720504; P53350; also: series mostly up to about 57 µM; % is scaled to controls: 0 for no effect and ±100 for the full control effect; nearly all actives have a fitted effect of over 65% in size
# Sfp PPTase inh = inhibitors of Bacillus subtilis Sfp phosphopantetheinyl transferase. Potency, µM, for inactives: largest response in the series, negative = inhibition, actives largely listed as inhibitors. hit rate 3.5% among 310,000. AID 1490. Biochemical Sfp PPTase activity, qHTS;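 also: the enzyme is Sfp with the accession as filed and its product quenches rhodamine fluorescence; 0% = enzyme reaction without inhibitor and -100% = no enzyme wells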
#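 Compounds were incubated with enzyme (final 15 nM) for 15 min at room temperature before substrate addition started the reaction. Fluorescence at 525 nm excitation, 598 nm emission was recorded immediately and after 30 minutes.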
# HP1b chromo inh = HP1-beta chromodomain-methylated histone interaction inhibition | AlphaScreen HP1-beta / biotin-H3K9me3 peptide binding | Potency, µM (highest dose often 114 µM), without a hit: at the highest dose activity change, negative = inhibition, usual class: inhibitors | hit rate 0.56% among 390,000 | AID 540317; also: nearly all actives have a fitted effect of over 70% in size
#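 Compound inhibition of the preformed complex between 50 nM HP1-beta and 50 nM biotinylated H3K9me3 peptide was read by AlphaScreen. Buffer was PBS pH 7.4 with 0.01% Tween-20. Incubations ran 30 min at room temperature, with 10 ug/mL donor/acceptor beads.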
# JMJD2A Tudor = blocks the human JMJD2A Tudor domain. O75164. AlphaScreen JMJD2A-Tudor / H3K4me3 peptide binding. Potency, µM (series often up to 114 µM), without a hit: at the highest dose activity change, negative = inhibition, most hits filed as inhibitors. hit rate 4.4% among 390,000; also: % is scaled to controls: 0 for no effect and ±100 for the full control effect; nearly all actives have a fitted effect of over 50% in size
# Numbers without * were called inactive; ? = inconclusive; . = no result given; ! = repeats disagree; [ ] = remark or other dose. Calls follow the shape of the dose curve; as a rule, active = well fitted curve in the direction sought with a large enough effect; inconclusive = small, poorly fitted or top-dose-only effect, or another doubt; inactive = no such curve, though single readings can be large; an effect the other way counts as inactive or inconclusive. Potency is read from the fitted curve at half-maximal effect.
SMILES,BAZ2B inh,G9a inh,PLK1 PBD block,Sfp PPTase inh,HP1b chromo inh,JMJD2A Tudor
COc1ccc(OC)c(C2CC(=O)Nc3c2c(=O)[nH]c2nc4ccccc4n32)c1 (stereo not given),-19.0%,15.7%[59 µM],.,.,20.2%,-13.4%
Cc1ccc(NS(=O)(=O)c2ccc3c(c2)CCO3)cc1C,.,.,.,.,.,-29.3%
COc1ccc2c(c1)CC/C(=C\C=C\c1ccccc1OC)C2=O,8.2%,7.94µM*,-28.5%,25.1µM*,16.2%,-14.9%
Cc1ccc2nc(N3CCN(c4ccccc4)CC3)c(C=O)c(=O)n2c1,-28.9%,31.4%[12.7 µM],-2.5%,2.7%,23.1%,?
CCC(C)(C)NC(=O)CCn1c(-c2ccccc2)cc(C(C)=O)c1C,50.1µM*,-22.2%,-3.9%,-3.7%,6.4%,-16.6%
O=c1cc(O)cc(/C=C/c2ccc(O)c(O)c2)o1,.,3.98µM*,.,.,.,.
Cc1c(-c2nnc(SCC(=O)Nc3ccc(Br)cc3)o2)nnn1-c1ccc(F)cc1,-2.1%,13.5%[59 µM],.,.,23.1%[57 µM],-7.7%
C=CCn1c(SCC(=O)N(CC)C2CCS(=O)(=O)C2)nc2cc(C(=O)O)ccc2c1=O (stereo not given),7.1%,115.0%[12.7 µM],-12.5%,.,34.8%,-3.2%
CC(=O)c1cc(CC(=O)N2CCc3c([nH]c4ccccc34)C2c2ccccn2)cs1 (stereo not given),-35.7%,?,-4.6%,20µM*,-18.3%,?
CCC(Sc1ncnc2sc3c(c12)CCCC3)C(=O)OC(C)C (stereo not given),177.9%,163.9%[59 µM],.,.,104.3%,81.7%
Cc1ccc(N2C(=O)N(CC(=O)N3CCc4ccccc43)C(=O)C2C)cc1 (stereo not given),.,.,-3.7%,.,.,.
Cn1c(CC(=O)Nc2ccc(Cl)c(Cl)c2)n[nH]c1=S,-1.7%,14.1µM*,-8.4%,-24.4%,12.1%,-11.0%
C/C(=N\NC(=O)c1c[nH]c2ccccc12)c1ccccn1,10µM*,15.5%,-4.2%,28.9%,39.2%,50.1µM*
O=c1ccc(S(=O)(=O)N2CCCC2)cn1Cc1ccc(F)cc1,-1.8%,3.55µM*,-3.3%,.,25.5%,0.0%
O=C(CN(CCc1ccccc1)S(=O)(=O)c1ccccc1)NCc1ccc(Cl)cc1,4.9%,5.0%[59 µM],.,.,59.3%,-9.5%
CN1CCN(S(=O)(=O)c2cccc(C(=O)N(C)CC(=O)Nc3ccc(F)c(F)c3F)c2)CC1,?,1.78µM*,-1.2%,.,14.5%,-21.4%
CCOC(=O)C(Cc1ccccc1)NC(=O)CCc1nnc2ccc(N3CCCC3)nn12 (stereo not given),-12.7%,1.5%,23.8µM*,6.4%,12.2%,?
O=C(O)CNC(=O)c1ccc(NS(=O)(=O)c2ccc3ccccc3c2)cc1,?,39.8µM*,-19.4%,2.1%,16.6%,-16.1%
Cc1[nH]c(C)c(S(=O)(=O)N2CCCCC2C)c1C(=O)N1CCCC1 (stereo not given),-19.3%,57.0%,-9.3%,19.9%,4.4%,-13.1%
O=C(COc1ccccc1)N=C1SC2CS(=O)(=O)CC2N1c1ccc(F)cc1 (stereo not given),-3.8%[57.1 µM],18.3%,-13.3%,17.8%,58.3%,-14.2%
CCOc1ccc2[nH]c(=S)[nH]c2c1,-4.0%,?,-5.5%,-7.2%,-9.2%,44.7µM*
CCN(CC)c1nc2c3c(nc4c(c3c1C#N)CC(=O)N4c1ccc(Cl)cc1)NC(C)=N2,-3.8%,35.5µM*,-1.8%,?,4.9%,-22.8%
COC(=O)c1cc(C(=O)c2c(C)cc3ccccn23)cc([N+](=O)[O-])c1,?,31.6µM*,-0.6%,-1.5%,?,44.7µM*
CO[C@@H]1/C=C\CC(=O)N[C@@H](C)C(=O)OC[C@@H](OC)[C@H](C)/C=C\CC(=O)OC[C@H]1C,.,.,.,-18.0%,.,.
CCCS(=O)(=O)c1c(S(=O)(=O)CCC)c2ccc(C(C)=O)cn2c1C(=O)OC,-4.6%,35.5µM*,?,4.0%,-2.6%,-9.6%
SMILES,BAZ2B inh,G9a inh,PLK1 PBD block,Sfp PPTase inh,HP1b chromo inh,JMJD2A Tudor
O=c1ccc(=O)n(-c2ccccc2)[nH]1,-1.2%,14.1µM*,-21.5%,50.1µM*,?,79.4µM*
O=c1c2ccccc2nnn1CSc1nnc(COc2ccc(Cl)cc2)n1Cc1ccco1,?,16.0%[0.0925 µM],-10.8%,-25.1%,-12.5%,?
Cc1ccc(S(=O)(=O)N2[C@@H](c3ccccc3F)C(C(=O)O)=CC[C@H]2c2ccc(C(C)C)cc2)cc1,-29.3%,13.8%[2.33 µM],?,.,31.1%,-12.7%
Cc1cc(C(F)F)n2nc(C(=O)Nc3sc4c(c3C#N)CCC4)nc2n1,?,50.1µM*,26.7µM*,?,?,-22.4%
O=[N+]([O-])c1ccc(CSc2nnc(Cc3ccccc3)o2)cc1,-32.6%,44.7µM*,?,-1.1%,13.9%,-29.5%
COC(=O)CCCC1=CC2=C(c3ccccc3)C(=O)C(C)(OC(=O)C3CCCC3)C(=O)C2=CN1CCCOC(C)C (stereo not given),.,.,.,-17.4%,.,.
Cc1ccc(NC(=O)CN(C)C(=O)c2cc(-c3ccco3)nc3ccccc23)cc1,44.7µM*,31.6µM*,?,.,50.1µM*,20µM*
Cc1cccc(-c2noc(CSc3nc(-c4ccc(F)cc4)cc(=O)[nH]3)n2)c1,-9.2%,-15.9%[59 µM],.,.,1.6%[57 µM],-11.7%
COCCn1c(=O)c(-c2ccccc2)nc2cnc(OC)nc21,.,-7.0%[0.501 µM],.,1.5%,.,.
O=C1CCSc2ccc(Cl)cc2N1Cc1ccccc1,3.8%,-11.6%[2.33 µM],-1.2%,13.2%,44.5%,0.8%
CC(C)CC(=O)c1c[nH]c(C(=O)NCc2cccs2)c1,-3.5%,0.224µM*,-9.0%,12.2%,11.4%,-6.6%
CCOc1ccc(CNC(=O)c2ccc3c(c2)sc2nc(-c4ccc(OC)cc4)cn23)cc1,-22.5%,7.8%[59 µM],.,.,55.2%,-11.2%
Cc1[nH]c2ccccc2c1C1C(c2ccccc2)=NN=C(C(C)C)N1O (stereo not given),-30.6%,6.31µM*,-12.4%,-0.6%,0.6%,-33.8%
CCc1nc(SCC(=O)Nc2ccc(N(C)C)cc2)c2ccccc2n1,-29.8%,10µM*,0.0%,?,1.5%,-32.6%
O=[N+]([O-])c1cccc(/C=N/n2c(COc3ccccc3)n[nH]c2=S)c1,?,4.7%[0.501 µM],?,56.2µM*,-40.5%,56.2µM*
Cc1cc(N2C(=O)C(O)=C(C(=O)c3ccc(C)o3)C2c2ccc([N+](=O)[O-])cc2)no1 (stereo not given),-29.0%,44.7µM*,-8.4%,4.0%,16.2%,-21.0%
COc1ccc(NS(=O)(=O)c2c(C)nc3scc(C)n3c2=O)cc1,-15.4%,0.1%[59 µM],.,.,34.2%,-3.4%
Cc1ccc(CNC(=O)C2CCN(C(=O)Nc3ccccc3)CC2)cc1,-19.7%,0.7%,-6.3%,12.3%,-17.8%,2.1%
C#CCCCO/N=C1/[C@H]2O[C@@H]2[C@@H](O)[C@H]2[C@H]1CCn1c(=O)n(C)c(=O)n12,.,.,.,11.5%,.,.
O=C(CSc1ncnc2nc[nH]c12)c1ccc(Cl)cc1,?,.,?,50.1µM*,-35.7%,17.8µM*
